A selection: hits, their analogues and other compounds. The true share with any hit is near 9%.
IMPase Li cell – membrane-permeable IMPase blocker, potentiated with lithium; Potency, µM (highest dose often 59.4 µM), for inactives: top-dose activity, negative = IMPase inhibition, most hits filed as inhibitors; CHO-M1 cells, IP1 TR-FRET (IP-One), carbachol + lithium; hit rate 0.35% among 210,000;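 further: IP1 builds up when IMPase is blocked and the TR-FRET signal falls; plate controls were basal vehicle for no effect and high inhibitor control for full effect; nearly all actives have a fitted effect of over 50% in size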
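Readout is a homogeneous TR-FRET IP1 immunoassay (Ex 320, Em 665 and 620), where raised cytosolic IP1 lowers signal. Cells were CHO-M1 treated 30 min at 37C with test compounds plus a little lithium; AC50 values came from Hill-equation fitting.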
HPGD block – blocks human HPGD enzyme activity; purified HPGD, NADH fluorescence kinetic, PGE2 substrate; Potency, µM, inactives show top-dose activity change, negative = inhibition, actives largely listed as inhibitors; hit rate 4.3% among 150,000; AID 894; active means well fitted inhibition curve with a large enough effect, not every such curve was filed as active; inconclusive means small, poorly fitted or top-dose-only effect, or another doubt; inactive means no such curve, though single readings can be large or run the other way
Target sequence (P15428 whole entry, looked up): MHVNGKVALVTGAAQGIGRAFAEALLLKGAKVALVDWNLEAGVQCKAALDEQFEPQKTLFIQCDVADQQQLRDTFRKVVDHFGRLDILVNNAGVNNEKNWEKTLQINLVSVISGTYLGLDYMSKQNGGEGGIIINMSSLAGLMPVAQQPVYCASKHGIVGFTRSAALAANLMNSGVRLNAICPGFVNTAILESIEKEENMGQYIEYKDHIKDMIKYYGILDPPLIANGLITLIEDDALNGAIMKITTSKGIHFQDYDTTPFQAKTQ
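NADH formation kinetics: reaction with 30 uM PGE2 and 1 mM NAD+ (final), 20 nM enzyme, Tris-HCl pH 8 with Tween 20, after 15 min compound preincubation at room temperature. Fluorescence change, last versus first of five reads.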
Luc counter – blocks Kinase-Glo luciferase, a counter-screen artifact; Q27757; Kinase-Glo luciferase, ATP luminescence, 8 min; Potency, µM (doses to about 38.3 µM), without a hit: at the top dose activity change, negative = inhibition, hits mostly inhibitors; hit rate 0.28% among 200,000; AID 1379; further: nearly all actives have a fitted effect of over 60% in size
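Recombinant Kinase-Glo luciferase, 10 uM ATP (linear range), luciferin; imidazole pH 7.2 / KCl / MgCl2 / Tween / BSA buffer; 8 min RT; luminescence.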
ALDH1A1 block – inhibitors of human aldehyde dehydrogenase 1A1; P00352; Purified ALDH1A1, NADH fluorescence, propionaldehyde substrate; Potency, µM (titrated, usually from 75.3 µM), inactives show at the top dose activity, negative = inhibition, usual class: inhibitors; hit rate 7.3% among 220,000; AID 1030; active means well fitted inhibition curve with a large enough effect, not every such curve was filed as active; inconclusive means small, poorly fitted or top-dose-only effect, or another doubt; inactive means no such curve, though single readings can be large or run the other way;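 further: plate controls were no enzyme wells and a reference inhibitor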
Target sequence (P00352 whole entry, looked up): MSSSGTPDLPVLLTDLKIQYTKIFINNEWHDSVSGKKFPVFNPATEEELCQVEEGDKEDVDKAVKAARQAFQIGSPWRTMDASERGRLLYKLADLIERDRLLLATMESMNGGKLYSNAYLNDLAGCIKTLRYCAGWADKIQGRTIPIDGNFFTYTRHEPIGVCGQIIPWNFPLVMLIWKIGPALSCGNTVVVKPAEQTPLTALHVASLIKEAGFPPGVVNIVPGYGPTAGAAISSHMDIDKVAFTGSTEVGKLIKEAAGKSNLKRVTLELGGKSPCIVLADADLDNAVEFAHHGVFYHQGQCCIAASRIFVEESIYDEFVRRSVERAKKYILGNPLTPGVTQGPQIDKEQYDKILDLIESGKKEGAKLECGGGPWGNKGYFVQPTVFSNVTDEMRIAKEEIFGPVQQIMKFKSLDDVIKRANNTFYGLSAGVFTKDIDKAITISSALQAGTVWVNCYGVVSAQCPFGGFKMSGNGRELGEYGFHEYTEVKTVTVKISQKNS
LMNA splice mod – changes lamin A minigene splicing in HeLa cells. HeLa LMNA splicing GFP/RFP minigene ratio, 48 h. Potency, µM (series often up to 46.1 µM), inactives show at the top dose ratio change, negative = inhibition, actives largely listed as inhibitors. AID 1487. hit rate 0.01% among 200,000; active means well fitted inhibition curve with a large enough effect in the signal ratio, with a control signal flat, not every such curve was filed as active; inconclusive means small, poorly fitted or top-dose-only effect, or effect the other way, or a change in a side signal; the % refers to the signal ratio
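Read-out is the ratio of GFP to DsRed2 object intensity, acquired by 488 nm laser-scanning cytometry on HeLa lamin A-EGFP minigene reporter cells. Compound incubation 48 hrs at 37 °C in Opti-MEM with 2% FBS; DMSO 0.5% final.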
The depositor's hits bear a star; ? = inconclusive; · = no result given; [ ] = dose if it differs, or a comment. Unless noted, the call rests on the fitted dose curve; in most records, active means well fitted curve in the direction sought with a large enough effect; inconclusive means small, poorly fitted or top-dose-only effect, or another doubt; inactive means no such curve, though single readings can be large; an effect the other way counts as inactive or inconclusive. Unless noted, on the % scale 0 is the no-effect control and ±100 the full control effect; potency means the concentration at half of the fitted maximal effect.

SMILES	IMPase Li cell	HPGD block	Luc counter	ALDH1A1 block	LMNA splice mod
N#C/C(=C(/O)CSc1ccccn1)c1nc2ccccc2s1	2%	·	1%	8.9µM*	·
CC(=O)NC1C(=O)Nc2c1cccc2C(F)(F)F (stereo not drawn)	19%[38.3 µM]	-5%	1%	0.28µM*	-1%
O=[N+]([O-])c1ccccc1/C=N/Nc1nnc(-c2ccccc2)c(-c2ccccc2)n1	-1%	0%	3%	0.28µM*	-6%
COc1ccc(-c2nc3cc(NC(=O)COc4ccccc4C)ccc3o2)cc1	·	·	·	·	18%[46 µM]
Cc1ccc(Cl)cc1NC(=O)c1cc(-c2ccc3c(c2)OCCO3)on1	·	·	·	·	30%[46 µM]
CCn1c(=O)cc(SCC(=O)NCc2ccc(C)cc2)c2ccccc21	-10%[38.3 µM]	?	-3%	-1%	-22%
O=C(CCNC(=O)c1ccccc1Cl)Nc1ccc(Cl)c(C(F)(F)F)c1	4%	22µM*	1%	6%	-3%
COc1ccccc1CNC(=O)/C=C/c1ccc(S(=O)(=O)N2CCOCC2)cc1	14%	·	3%	2%	-11%[46 µM]
CC(C)=C1SC(N2CCCCC2)=NC1=O	40%[38.3 µM]	-9%	-2%	-3%	-4%
Fc1cc(F)c(C2SCCN2C(=S)Nc2cccc(C(F)(F)F)c2)c(F)c1 (stereo not drawn)	·	·	·	14µM*	·
COc1ccc(N2C(=O)C3CCCN3C2c2ccccc2Cl)cc1 (stereo not drawn)	21%[38.3 µM]	-20%	2%	10µM*	-3%
COc1ccc(/C=C/c2onc(C)c2S(=O)(=O)N2CCC(C(=O)N3CCC(C)CC3)CC2)cc1	·	·	·	·	1%[46 µM]
Cc1nc2cc(CO)ccc2s1	-7%[38.3 µM]	-5%	-3%	2%	3%
O=C(Nc1ccc(N2CCOCC2)cc1)c1ccc(S(=O)(=O)N2CCCCC2)cc1	·	·	·	0.11µM*	2%
CN1CCN(c2cc(-c3ccccc3)nc3cc(-c4ccc(F)cc4)nn23)CC1	-5%[38.3 µM]	?	0%	?	6%
c1ccc(CC2CCN(c3nnnn3-c3ccccc3)CC2)cc1	25%	-21%	1%	8.9µM*	?
Cc1c(/C(O)=C2/C(=O)C(=O)N(Cc3cccnc3)C2c2cccs2)cnn1-c1ccccc1 (stereo not drawn)	7.1µM*	20µM*	2%	1.1µM*	-3%
Cc1cc(C)cc(N(CC(=O)N2CCc3ccccc32)S(=O)(=O)c2c(C)noc2C)c1	0%[38.3 µM]	-14%	8%	8.9µM*	1%
CC(NC(=O)c1ccccc1)C(=O)N/N=C/c1cccc([N+](=O)[O-])c1 (stereo not drawn)	7%	·	6%	2%	5%[46 µM]
O=C(c1nc(-c2ccc(Cl)cc2)n2c1CCCCC2)N1CCN(c2ccc(F)cc2)CC1	·	·	·	·	-23%[46 µM]
Clc1ccc(-c2nnc(-c3ccccc3)o2)c(Cl)c1	-11%[38.3 µM]	?	?	32µM*	11%
CCOC(=O)CSc1nc2cc(OCC)ccc2cc1C#N	?	?	-2%	?	-1%
COc1cccc(NC(=O)COC(=O)CCCc2c[nH]c3ccccc23)c1	-3%[38.3 µM]	-21%	1%	-4%	17%
c1ccc(C2=Nc3ccccc3SC2c2nc3ccccc3[nH]2)cc1 (stereo not drawn)	6%[38.3 µM]	35µM*	-12%	?	?
COC(=O)C/C=C1\c2ccc3c(c2[C@@H](OC)[C@@H]1C)OCO3	10%	-7%	1%	-4%	·
SMILES	IMPase Li cell	HPGD block	Luc counter	ALDH1A1 block	LMNA splice mod
Cc1cc2cc(CNC(=O)c3ccc4c(c3)OCO4)ccc2[nH]1	-8%[38.3 µM]	20µM*	-2%	35µM*	?
COc1ccc2[nH]c(C)c(CCN3C(=O)C4C5C=CC(C5)C4C3=O)c2c1 (stereo not drawn)	6%[38.3 µM]	2%	-1%	13µM*	17%
COc1cccc(NC(=O)C2CCC(CNS(=O)(=O)c3cccs3)CC2)c1 (stereo not drawn)	4%	·	1%	13µM*	?
CC(C)(C)c1ccc(-c2nnc(SCc3ccc(Cl)cc3)n2-c2cccc(C(F)(F)F)c2)cc1	6%	-1%	-4%[7.66 µM]	12%[13.5 µM]	·
Cc1ccccc1C(=O)Nc1nnc(SCc2cc(=O)c3c(C)ccc(C)c3[nH]2)s1	·	·	·	·	-6%[46 µM]
Cn1c(=O)n(C)c2cc(NC(=O)CCl)ccc21	8%[38.3 µM]	-13%	6%	0.71µM*	?
O=C1CN(c2nnnn2-c2ccccc2)CCN1	14%[38.3 µM]	-11%	-1%	0%	0%
O=C(O)c1cc(-c2ccccc2)n(-c2ccc(Cl)cc2)n1	-15%	·	2%	-22%	?
Cc1cc(NC(=O)CSc2nccn2C)no1	3%	·	2%	7%	·
O=C(CSCc1ccc(F)cc1)N1CCc2c([nH]c3ccccc23)C1c1ccc(F)cc1 (stereo not drawn)	·	·	·	·	-24%[46 µM]
Cc1cc(C)cc(N2CCn3c2nc2c3c(=O)n(CCCc3ccccc3)c(=O)n2C)c1	·	·	·	·	2%[46 µM]
CC(=O)c1c(C)[nH]c(C2=NNC(=NCc3ccccc3)SC2)c1C	-20%	·	2%	28µM*	12%[46 µM]
O=C(NCc1ccc(Cl)cc1)c1ccc(Cl)cc1[N+](=O)[O-]	0%[38.3 µM]	16µM*	2%	6%	-1%
Cc1ccccc1C(=O)NC(=S)Nc1sc2c(c1C#N)CCCC2	-8%	-24%	7%	6.3µM*	?
CS(=O)(=O)Nc1ccc(C2=NN(C(=O)c3ccco3)C(c3ccc(F)cc3)C2)cc1 (stereo not drawn)	0%	·	3%	?	?
COc1ccc(/C=C(\C#N)C(=O)OCC(=O)Nc2ccc(-c3nc4ccc(C)cc4s3)cc2)cc1	-3%	·	1%	?	8%[46 µM]
COc1ccc(-c2nc3c(c4c2C[C@H](c2ccccc2)OC4)CN(S(=O)(=O)c2ccc(C#N)cc2)CC3)c(C)c1	1%	1%	-8%[7.66 µM]	0.5µM*	?
COc1cc(C(=O)NC(C(=O)Nc2cccc(C(C)=O)c2)C(C)C)cc(OC)c1OC (stereo not drawn)	10%	·	1%	?	-10%[46 µM]
O=C(CSc1nnc2ccccn12)N1CCc2ccccc21	10%	·	0%	-1%	9%[46 µM]
O=C(Nc1nc(-c2ccccc2)cs1)C1c2ccccc2Oc2ccccc21	5%[38.3 µM]	-14%	2%	1.8µM*	9%
CCCn1cc(S(=O)(=O)c2ccc(OC)cc2)c(=O)c2cc(F)c(N3CCCC(C)C3)cc21 (stereo not drawn)	·	·	·	·	0%[46 µM]
CN(C)c1ccc(C(c2ccc(N(C)C)cc2)c2ccc([N+](=O)[O-])cc2)cc1	11%	-7%	-3%[7.66 µM]	2%[13.5 µM]	·
Cc1ccc(C(=O)N2CCN(c3ccc(NC(=S)NC(=O)c4cccs4)cc3)CC2)cc1	10%	·	-1%	14µM*	?
O=C1CCCCC1c1cccc2ccccc12 (stereo not drawn)	·	0%	·	10%	·
COc1ccc(N2C(=S)NC3CS(=O)(=O)CC32)cc1 (stereo not drawn)	·	·	·	9%	·
Cc1c(-n2c(SCC(=O)N(C)C3CCS(=O)(=O)C3)nc3ccccc3c2=O)c(=O)n(-c2ccccc2)n1C (stereo not drawn)	-16%	·	1%	25µM*	?
O=C(Nc1nc(=S)ss1)c1c(F)cccc1F	-4%[38.3 µM]	?	0%	22µM*	4%
Cc1ccc2nc(SCc3nnc(-c4cccs4)o3)[nH]c2c1	19%[38.3 µM]	32µM*	-1%	22µM*	-2%
CN(C)c1ccc(C(=O)/C=C/c2ccc(Br)cc2)cc1	-7%	-7%	-3%	2%	5%

From PubChem
